Test results: PubChem BioAssay (EPA / NIEHS)
“And” between values parts separate entries of the source, which are not always exact repeats. Equal values may be shown once. Inconclusive results are not listed. Where a structure was tested more than once in an assay, its records may differ in their call. The source made the active and inactive calls. The calls were made as follows, unless noted: active = hit-call score of the fitted dose curve at least 0.9, where 1 is the maximum; inconclusive = response in the unintended direction; inactive = score below 0.9.

Key:
[1] = Tanguay_ZF_120hpf_OTIC_legacy: (Legacy) Oregon State University Tanguay Lab 120 Hour Post-fertilization zebrafish Assay for Otic Vesicle Malformation (AID 2283639)
Summary of the method: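 Tropical 5D wild-type zebrafish embryos were exposed statically in sealed, foil-covered plates at 28C until 120 hpf, with 0.64% (vol/vol) DMSO final. Otic vesicle malformation was scored present/absent by brightfield microscopy, with DMSO as baseline.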

[2] = Tanguay_ZF_120hpf_PE_legacy: (Legacy) Oregon State University Tanguay Lab 120 Hour Post-fertilization zebrafish Assay for Pericardial Edema (AID 2283640)
Summary of the method: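 Read-out is the presence or absence of pericardial edema at 120 hpf under brightfield, with gain of signal fitted against DMSO controls. Larvae (5D wild-type) were statically exposed at 28C with 0.64% final DMSO.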

[3] = Tanguay_ZF_120hpf_BRAI_legacy: (Legacy) Oregon State University Tanguay Lab 120 Hour Post-fertilization zebrafish Assay for Brain Malformation (AID 2283641)
Summary of the method: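 Brain malformation in Tropical 5D zebrafish was recorded as a binary endpoint after static compound exposure from early development to 120 hpf at 28C. Activity was analysed against DMSO as negative control.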

[4] = Tanguay_ZF_120hpf_PFIN_legacy: (Legacy) Oregon State University Tanguay Lab 120 Hour Post-fertilization zebrafish Assay for Pectoral Fin Malformation (AID 2283648);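 also: each larva judged yes or no for fin defect by brightfield with dead larvae skipped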
Summary of the method: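 5D WT zebrafish; pronase dechorionation 4 hpf; 1 embryo/well at 6 hpf; static exposure to 120 hpf, 28C, sealed, foil-covered; final DMSO 0.64% v/v; 5 uM trimethyltin chloride positive control; fin defect scored yes/no.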

[5] = Tanguay_ZF_120hpf_CFIN_legacy: (Legacy) Oregon State University Tanguay Lab 120 Hour Post-fertilization zebrafish Assay for Caudal Fin Malformation (AID 2283649)
Summary of the method: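 Embryos were collected from Tropical 5D wild-type adults and dechorionated at 4 hpf. At 6 hpf each was exposed, one per well, at 0.64% DMSO and 28C. At 120 hpf fin morphology was scored; dead embryos were excluded.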

[6] = Tanguay_ZF_120hpf_CIRC_legacy: (Legacy) Oregon State University Tanguay Lab 120 Hour Post-fertilization zebrafish Assay for Circulatory Malformation (AID 2283651)
Summary of the method: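 Tropical 5D wild-type embryos, dechorionated with pronase at 4 hpf, were placed singly in wells at 6 hpf and exposed statically at 28C to 120 hpf (0.64% DMSO final). Circulatory malformation was scored present/absent by brightfield microscopy.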

[7] = read-out: solute carrier (SLC22A6), SLC22A6 (gene 9356); assay: LTEA_HepaRG_SLC22A6: Life Technologies and Expression Analysis (LTEA) Assay for solute carrier (SLC22A6) using HepaRG (AID 2283653; active = hit-call score of the fitted dose curve at least 0.9, where 1 is the maximum; inactive = score below 0.9); conditions: mRNA level, 48 h; actives raise or lower the signal
Summary of the method: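 This endpoint tracks SLC22A6 mRNA induction or suppression in human HepaRG cultures after 48 h dosing, concentrations reaching 100 uM. Values derive from bidirectional fitting against DMSO controls.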

[8] = Tanguay_ZF_120hpf_SWIM_legacy: (Legacy) Oregon State University Tanguay Lab 120 Hour Post-fertilization zebrafish Assay for Swim Bladder Malformation (AID 2283654);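 also: swim bladder malformation in each larva scored yes or no under brightfield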
Summary of the method: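 Embryos lacking chorions were exposed individually and statically to test chemical from 6 to 120 hpf at 28C, with 0.64% DMSO as vehicle. At 120 hpf, swim bladder malformation was recorded as present or absent by brightfield microscopy.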

[9] = Tanguay_ZF_120hpf_NC_legacy: (Legacy) Oregon State University Tanguay Lab 120 Hour Post-fertilization zebrafish Assay for Notochord and Tail Malformation (AID 2283656)
Summary of the method: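 Dechorionated 5D zebrafish, 1/well from 6 hpf; static exposure to 120 hpf, 28C, sealed, dark; final DMSO 0.64% v/v. NC scored binary (present/absent); dead embryos not scored. Fit vs DMSO baseline, gain direction.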

[10] = read-out: solute carrier (SLC10A1), SLC10A1 (gene 6554); assay: LTEA_HepaRG_SLC10A1: Life Technologies and Expression Analysis (LTEA) Assay for solute carrier (SLC10A1) using HepaRG (AID 2283657; active = hit-call score of the fitted dose curve at least 0.9, where 1 is the maximum; inactive = score below 0.9); conditions: mRNA level, 48 h; actives raise or lower the signal
Summary of the method: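 Transcript levels were measured by qRT-PCR after human HepaRG cells received test chemical for 48 hours, up to 100 uM in half-log dilutions. Values come from bidirectional concentration-response fitting relative to 0.5% DMSO vehicle.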

[11] = read-out: matrix metalloproteinase-1 (MMP1), MMP1 (gene 4312); assay: LTEA_HepaRG_MMP1: Life Technologies and Expression Analysis (LTEA) Assay for matrix metalloproteinase-1 (MMP1) using HepaRG (AID 2283658; active = hit-call score of the fitted dose curve at least 0.9, where 1 is the maximum; inactive = score below 0.9); conditions: mRNA level, 48 h; actives raise or lower the signal
Summary of the method: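 Bidirectional concentration-response fitting relative to 0.5% DMSO gives the endpoint, derived from MMP1 mRNA levels (qRT-PCR) in human HepaRG cells treated 48 h with chemicals up to 100 uM.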

[12] = read-out: Broad substrate specificity ATP-binding cassette transporter ABCG2 (Homo sapiens) (UniProt Q9UNQ0); assay: CLD_ABCG2_6hr: CellzDirect (CLD) Gene Expression Assay for ABC Transporter (ABCG2) at 6 hours (AID 2283660)
Summary of the method: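 Primary human hepatocytes dosed daily with chemicals at multiple concentrations (0.2% DMSO vehicle), harvested 6 h after dosing. ABCG2 mRNA induction read by quantitative nuclease protection assay (qNPA) chemiluminescence; gain of signal fitted against DMSO baseline.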

[13] = read-out: xenobiotic metabolism (CYP1A1), CYP1A1 (gene 1543); assay: CLD_CYP1A1_6hr: CellzDirect (CLD) Gene Expression Assay for xenobiotic metabolism (CYP1A1) at 6 hours (AID 2283661);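 as to AC50: potency for transcript induction above DMSO vehicle baseline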
Summary of the method: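 Primary human hepatocytes from two donors, compound versus 0.2% DMSO vehicle. CYP1A1 mRNA measured 6 h after dosing by quantitative nuclease protection assay with chemiluminescent read-out; induction fitted relative to DMSO, cytotoxicity flagged by microscopy.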

[14] = read-out: xenobiotic metabolism (CYP1A2), CYP1A2 (gene 1544); assay: CLD_CYP1A2_6hr: CellzDirect (CLD) Gene Expression Assay for xenobiotic metabolism (CYP1A2) at 6 hours (AID 2283663);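 as to AC50: potency is for induction meaning a rise in mRNA above DMSO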
Summary of the method: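 Primary human hepatocytes from two donor preparations, dosed daily with multiple concentrations in 0.2% DMSO and harvested at 6 h. CYP1A2 mRNA induction measured by chemiluminescent qNPA, gain of signal fitted against DMSO; cytotoxicity flagged morphologically.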

[15] = Tanguay_ZF_120hpf_PIG_legacy: (Legacy) Oregon State University Tanguay Lab 120 Hour Post-fertilization zebrafish Assay for Pigmentation Malformation (AID 2283650)
Summary of the method: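 Pronase dechorionation at 4 hpf; embryos plated at 6 hpf, one per well; static exposure, sealed and foil-covered, 28C, to 120 hpf; pigmentation read by brightfield, binary; DMSO 0.64% baseline, 5uM trimethyltin chloride positive control.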

[16] = Tanguay_ZF_120hpf_TRUN_legacy: (Legacy) Oregon State University Tanguay Lab 120 Hour Post-fertilization zebrafish Assay for Truncated Body (AID 2283655)
Summary of the method: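 5D wild-type larvae; pronase dechorionation; static exposure 6→120 hpf, 28C; DMSO 0.64% final; 5uM trimethyltin chloride positive control. Readout: presence/absence of truncated body, analyzed relative to DMSO.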

[17] = Tanguay_ZF_120hpf_SOMI_legacy: (Legacy) Oregon State University Tanguay Lab 120 Hour Post-fertilization zebrafish Assay for Somite Malformation (AID 2283647)
Summary of the method: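 5D WT zebrafish; chorion removed 4 hpf; 1 embryo/well from 6 hpf; static exposure to 120 hpf, 28C, 0.64% DMSO final. Endpoint: somite malformation, binary, brightfield. Mortality excluded.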

[18] = read-out: ABC Transporter (ABCB1), ABCB1 (gene 5243); assay: CLD_ABCB1_6hr: CellzDirect (CLD) Gene Expression Assay for ABC Transporter (ABCB1) at 6 hours (AID 2283659);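 also: hits raise ABCB1 transcript above the DMSO vehicle baseline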
Summary of the method: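 Primary human hepatocytes (two donor preparations) dosed daily for two days with chemicals at multiple concentrations, 0.2% DMSO vehicle; harvested 6 h post-dose. ABCB1 mRNA induction quantified by qNPA chemiluminescence; gain-of-signal fitted versus DMSO.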

[19] = CCTE_Simmons_CellTiterGLO_HEK293T: Viability Assessment in CCTE's Assays for Thyroperoxidase (TPO) Inhibition, Simmons Lab (AID 2283665);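 as to AC50: cells exposed to compound for 24 h before readout; actives reduce ATP signal below DMSO vehicle meaning cytotoxicity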
Summary of the method: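 HEK293T cells in DMEM with 1% FBS were dosed with 8 concentrations (5 nM–87.5 uM final, 0.5% DMSO) for 24 hr at 37C; ATP content was read by CellTiter-Glo luminescence, loss-of-signal versus DMSO, three biological replicates.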

Sequence of Broad substrate specificity ATP-binding cassette transporter ABCG2 (Homo sapiens) (Q9UNQ0 whole entry, looked up): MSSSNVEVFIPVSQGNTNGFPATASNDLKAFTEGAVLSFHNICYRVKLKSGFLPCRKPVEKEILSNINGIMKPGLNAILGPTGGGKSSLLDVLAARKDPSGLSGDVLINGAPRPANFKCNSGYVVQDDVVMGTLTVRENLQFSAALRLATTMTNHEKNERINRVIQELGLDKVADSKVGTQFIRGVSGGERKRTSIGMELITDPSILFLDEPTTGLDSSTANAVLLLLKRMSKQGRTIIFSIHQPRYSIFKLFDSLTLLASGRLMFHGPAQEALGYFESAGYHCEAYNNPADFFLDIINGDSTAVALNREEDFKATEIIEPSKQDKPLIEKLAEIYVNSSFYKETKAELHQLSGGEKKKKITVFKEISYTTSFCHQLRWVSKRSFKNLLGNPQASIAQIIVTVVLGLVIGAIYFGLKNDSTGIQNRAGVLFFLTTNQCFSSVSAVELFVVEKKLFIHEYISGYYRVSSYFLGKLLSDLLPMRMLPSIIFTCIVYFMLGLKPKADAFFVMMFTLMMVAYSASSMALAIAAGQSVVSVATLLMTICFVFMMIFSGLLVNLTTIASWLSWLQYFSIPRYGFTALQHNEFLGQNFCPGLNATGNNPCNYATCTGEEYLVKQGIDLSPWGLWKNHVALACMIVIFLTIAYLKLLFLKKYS

In the case of `CCCCN(CC)c1c([N+](=O)[O-])cc(C(F)(F)F)cc1[N+](=O)[O-]`, the outcome [1] is reported as “inactive”, the outcome [2] is reported as “inactive” and the outcome [3] is reported as “inactive”. The outcome [4] was “inactive”, the outcome [5] was “inactive” and the outcome [6] was “inactive”. The outcome [7] was “inactive”, the outcome [8] was “inactive” and the outcome [9] was “inactive”. The outcome [10] was “inactive”, the outcome [11] was “inactive” and the outcome [12] was “inactive”. For the same molecule, the outcome [13] was “inactive” and the outcome [14] was “inactive”.

In the case of `COc1cc(OC)nc(Sc2cccc(Cl)c2C(=O)O)n1`, the outcome [1] is reported as “inactive”, the outcome [2] is reported as “inactive” and the outcome [3] is reported as “inactive”. For the same molecule, the outcome [4] was “inactive”, the outcome [5] was “inactive” and the outcome [15] was “inactive”. For the same molecule, the outcome [6] was “inactive”, the outcome [8] was “inactive” and the outcome [16] was “inactive”. The outcome [9] was “inactive” and the outcome [12] was “inactive”.

In the case of `COP(=O)(OC)OC(Br)C(Cl)(Cl)Br` (stereo not drawn), the outcome [1] is reported as “inactive”, the outcome [2] is reported as “inactive” and the outcome [3] is reported as “inactive”. For the same molecule, the outcome [17] was “inactive”, the outcome [4] was “inactive” and the outcome [6] was “inactive”. For the same molecule, the outcome [16] was “inactive”, the outcome [9] was “inactive” and the outcome [12] was “inactive”. For the same molecule, the outcome [13] was “inactive” and the outcome [14] was “inactive”.

With `CCNc1nc(Cl)nc(NC(C)(C)C#N)n1` the outcome [2] was “inactive”, the outcome [3] was “inactive” and the outcome [4] was “inactive”. The outcome [5] was “inactive”, the outcome [15] was “inactive” and the outcome [6] was “inactive”. The outcome [8] was “inactive”, the outcome [16] was “inactive” and the outcome [9] was “inactive”. The outcome [18] was “inactive” and the outcome [14] was “inactive”.

With `CCOP(=S)(OCC)Oc1cc(C)nc(C(C)C)n1` the outcome [1] was “inactive”, the outcome [2] was “inactive” and the outcome [4] was “inactive”. The outcome [5] was “inactive”, the outcome [15] was “inactive” and the outcome [6] was “inactive”. For the same molecule, the outcome [16] was “inactive”, the outcome [9] was “inactive” and the outcome [12] was “inactive”. For the same molecule, the AC50 [13] was 0.682 µM (active), the AC50 [14] was 0.589 µM (active) and the AC50 [19] was 83.2 µM (active).

In the case of `S=C1NCCN1`, the outcome [1] is reported as “inactive”, the outcome [2] is reported as “inactive” and the outcome [3] is reported as “inactive”. The outcome [17] was “inactive”, the outcome [5] was “inactive” and the outcome [15] was “inactive”. For the same molecule, the outcome [8] was “inactive”, the outcome [16] was “inactive” and the outcome [9] was “inactive”. The outcome [12] was “inactive” and the outcome [19] was “inactive”.

For `CC(=NC#N)N(C)Cc1ccc(Cl)nc1`, the outcome [1] was “inactive”, the outcome [3] was “inactive” and the outcome [17] was “inactive”. For the same molecule, the outcome [4] was “inactive”, the outcome [5] was “inactive” and the outcome [15] was “inactive”. For the same molecule, the outcome [6] was “inactive”, the outcome [8] was “inactive” and the outcome [16] was “inactive”. The outcome [9] was “inactive” and the outcome [12] was “inactive”.

For `CCCOc1nn(C(=O)NS(=O)(=O)c2ccccc2C(=O)OC)c(=O)n1C`, the outcome [1] was “inactive”, the outcome [2] was “inactive” and the outcome [5] was “inactive”. The outcome [8] was “inactive”, the outcome [9] was “inactive” and the outcome [12] was “inactive”.

In the case of `O=C(O)c1cc(Oc2ccc(C(F)(F)F)cc2Cl)ccc1[N+](=O)[O-]`, the outcome [1] is reported as “inactive”, the outcome [2] is reported as “inactive” and the outcome [3] is reported as “inactive”. The outcome [4] was “inactive”, the outcome [5] was “inactive” and the outcome [15] was “inactive”. The outcome [6] was “inactive”, the outcome [8] was “inactive” and the outcome [16] was “inactive”. The outcome [9] was “inactive”, the outcome [12] was “inactive” and the outcome [13] was “inactive”.

With `CN(C)[C@@H]1C(=O)C(C(N)=O)=C(O)[C@@]2(O)C(=O)C3=C(O)c4c(O)cccc4[C@@](C)(O)[C@H]3[C@H](O)[C@@H]12` the outcome [1] was “inactive”, the outcome [2] was “inactive” and the outcome [3] was “inactive”. The outcome [17] was “inactive”, the outcome [4] was “inactive” and the outcome [5] was “inactive”. For the same molecule, the outcome [6] was “inactive”, the outcome [16] was “inactive” and the outcome [9] was “inactive”. For the same molecule, the outcome [12] was “inactive”, the outcome [13] was “inactive” and the outcome [14] was “inactive”. The AC50 [19] was 5.47 µM (active) and 53.8 µM (active) and the outcome [19] was “inactive”.
